In ChEMBL document CHEMBL4513216, “Probing the Open Global Health Chemical Diversity Library for Multistage-Active Starting Points for Next-Generation Antimalarials” (ACS Infect Dis, 2020):
Among all 68,000 compounds or so, about 2,700 (4%) showed an effect of 50% or more. The list comes from a sample in which strong results are over-represented; it also holds similar structures and randomly drawn compounds.

System: Plasmodium berghei
Experiment: Screen against P. berghei liver stage (PbLuc), transformed with Luciferase, at 2uM
Format: functional, HepG2
Conditions: tested at 2 uM

| Compound | INHIBITION [%] |
| --- | --- |
| Cc1[nH]c2ccc(CNc3cc(C(=O)NC(C)C)ccn3)cc2c1C | 15.46 |
| CCCN1CCC(c2nc3ccc(-c4ccccc4)cn3n2)CC1 | 13.16 |
| CC(=O)c1cccc(NS(=O)(=O)c2cc(C)c(C(=O)O)s2)c1 | -18.41 |
| CCc1noc(C2CCCCN2C(=O)c2ccc3c(c2)OCO3)n1 (stereo unspecified) | 25.67 |
| O=C(NCc1ccccn1)c1cncc(C2CCCN2)n1 (stereo unspecified) | 20.28 |
| Cc1noc(C)c1CN1CCC2(CC1)NC(=O)CC2c1ccccc1 (stereo unspecified) | 20.01 |
| O=c1cccnn1CC1CN(Cc2ccsc2)Cc2nccn2C1 (stereo unspecified) | -0.51 |
| Cc1ccc(C(=O)N2CCC3(CCN(Cc4ccccn4)C3=O)C2)cn1 (stereo unspecified) | 17.64 |
| Cc1nc(CNC(=O)NC2CCCN(c3ncccn3)C2)cs1 (stereo unspecified) | 30.96 |
| COc1ccc(CC(=O)NCCCc2nnc3nc(C)cc(C)n23)cc1 | 0.54 |
| CCOC(C)c1nccn1Cc1noc(CC)n1 (stereo unspecified) | -12.93 |
| CN(C)C(=O)CCCNC(=O)C(c1cccc(F)c1)N(C)C (stereo unspecified) | -4.92 |
| COCC(O)CN(C)c1ccnc2ccc(Cl)cc12 (stereo unspecified) | -33.34 |
| Cc1nc(C(C)C)sc1C(=O)NCCSc1ccccn1 | -103.61 |
| COCC1CN(CC2CC2)Cc2nn(C)cc21 (stereo unspecified) | 30.38 |
| O=C(CC1CC1)N[C@@H]1CN(C(=O)c2cccs2)C[C@@H]2CCCO[C@@H]21 | 45.36 |
| O=C(O)c1ccc(F)c(S(=O)(=O)Nc2c(F)cccc2-n2cccn2)c1 | 52.67 |
| Cc1cc(C(=O)N2CCc3nc(N4CCCC4)nc(C)c3CC2)c(C)o1 | 22.96 |
| CN(Cc1ccc([S+](C)[O-])cc1)c1ccc(Cl)cn1 (stereo unspecified) | 45.82 |

| Compound | INHIBITION [%] |
| --- | --- |
| O=C1NCC(C(=O)Nc2ncc(Cc3ccc(F)cc3)s2)N1 (stereo unspecified) | 21.39 |
| O=C1COc2c(cccc2C(=O)N2CCCCC2Cn2cccn2)N1 (stereo unspecified) | 63.93 |
| Cc1cnn(CC(C)NCC(=O)NCCc2cccs2)c1 (stereo unspecified) | -28.18 |
| CNC(=O)CNC1CC2(CCN(c3ncccn3)CC2)c2ccccc21 (stereo unspecified) | 70.75 |
| COc1ccc2c(c1)OCC(CNC1CCc3ncnn3C1)=C2 (stereo unspecified) | -34.12 |
| COc1ccccc1C(=O)Nc1ccc(OC2CCN(C)CC2)cc1 | 56.93 |
| O=C([C@H]1C[C@H]2OCC[C@H]2N(Cc2ccccc2F)C1)N1CCCCO1 | 29.33 |
| COCC(NC1CCSCC1)c1ccnn1C (stereo unspecified) | 27.55 |
| O=C(Cc1ccccc1Cl)Nc1cnn(C2CCOC2)c1 (stereo unspecified) | 2.49 |
| COc1c(C2CCCN2Cc2noc(C)n2)c(C)nn1C (stereo unspecified) | 21.83 |
| Cc1noc(C)c1-c1cccc(CC2CCN(C(=O)c3cc[nH]n3)C2)n1 (stereo unspecified) | -8.23 |
| CN(C)c1ncccc1C(=O)N1CCCC1Cn1cccn1 (stereo unspecified) | 7.13 |
| CC(Oc1cc(Cl)cc(Cl)c1)C(=O)NCCS(N)(=O)=O (stereo unspecified) | -10.59 |
| CCN(CCN(C)C)c1nc(CCN)nc2sc(C)c(C)c12 | -6.77 |
| COCc1cccc(S(=O)(=O)Nc2ncc(C)s2)c1 | -2.19 |
| O=C(CN1CCC(c2cccc(F)c2)C1)NCc1ccco1 (stereo unspecified) | 51.21 |
| COc1ccccc1C(CNC(=O)NCc1cc[nH]n1)N1CCCC1 (stereo unspecified) | -10.44 |
| CN(C)CCOCc1cncc2c1CCN(C(=O)C1CCOCC1)C2 | 26.48 |
| CC(C)(C)n1nc(C(=O)NC2CCN(CC(N)=O)CC2)cc1C1CC1 | 52.74 |

| Compound | INHIBITION [%] |
| --- | --- |
| Cc1nc(N2CCOCC2)nc2c1COCC21CCN(CC(C)C)C1 (stereo unspecified) | 53.55 |
| COc1ccc(F)cc1CN1CCN(Cc2nccn2C)C(C)C1 (stereo unspecified) | -49.85 |
| Cc1nc(CN2CCC23CCN(C(=O)c2ccco2)CC3)cs1 | 30.15 |
| Cc1nc(N2CCCC2)nc2c1CCN(C(=O)CC1CC1)CC2 | -24.79 |
| CN1CCN(C(=O)NCCc2ccc(F)cc2)[C@H]2CS(=O)(=O)C[C@H]21 | 50.59 |
| CC(c1ccc(F)c(F)c1)N1CCN(Cc2nccn2C)CC1 (stereo unspecified) | 62.13 |
| CCn1c2c(ccc1=O)CC(N)CC2 (stereo unspecified) | 13.38 |
| Cc1cnn(CC2CN(C=C3NN=C(c4occc4C)O3)CCO2)c1 (stereo unspecified) | -32.2 |
| Cc1cccc(CN2Cc3[nH]nc(COCC4CC4)c3C2)n1 | -4.06 |
| COCC(=O)N1CC(=O)c2sc(Nc3ccc(F)cc3F)nc2C1 | -0.83 |
| CCC(=O)Nc1ccc(F)c(S(=O)(=O)NC(C)(C)C)c1 | 57.75 |
| CCOCc1nnc(NCc2cccnc2)o1 | 54.29 |
| CS(=O)(=O)CC1CCCN(C(=O)Cn2cccc(C(F)(F)F)c2=O)C1 (stereo unspecified) | 33.96 |
| O=C(CCN1CCCCO1)NC1CCCN(CC2CCCCC2)C1 (stereo unspecified) | -0.88 |
| Cc1ccc(CN2CCC3(CC2)C(=O)NCCN3CC2CC2)o1 | 8.62 |
| CCNc1nc2c(s1)C(=O)CN(C(=O)NCCc1ccccc1)C2 | 12.31 |
| Cc1ccc(CN2CCc3ncnc(-c4cccnc4)c3CC2)o1 | 18.57 |
| Cc1cnn(CC(C)NCc2nc(-c3cccs3)no2)c1 (stereo unspecified) | -41.76 |
